High-throughput results deposited in PubChem BioAssay by National Center for Advancing Translational Sciences (NCATS).
In the library only some 17% were active in any assay of this set; here they are far more common.
HT1080 IDH1KD tx: qHTS for induction of synthetic lethality in tumor cells producing 2HG: qHTS for the HT-1080-IDH1KD cell line. HT-1080 IDH1 knockdown viability, ATP luminescence, 48 h. Potency, µM (highest dose often 46.1 µM), without a hit: top-dose activity, negative = toxicity, actives largely listed as cytotoxic. 2% of 360,000 active;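 further: 0% = DMSO wells and -100% = cell-free medium wells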
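In this qHTS, HT-1080 cells depleted of IDH1 are exposed for 48 h at 37 °C to compound titrations. Toxicity is scored from CellTiter-Glo luminescence, with DMSO as full viability and medium alone as none.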
HepG2 viability: qHTS for Inhibitors of TGF-b: Cytotox Counterscreen; AID 588856, 2011; HepG2 CAGA-GFP viability, ATP luminescence, 18 h; 0.76% of 410,000 active; Potency, µM (series often up to 46.1 µM), inactives show top-dose activity change, negative = cytotoxicity, hits mostly cytotoxic
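CellTiter-Glo luminescence gave cytotoxicity after 18 hours at 37 degrees C. The cells were HepG2 CAGA-GFP in 1% FBS DMEM, stimulated with 500 pg/mL TGF-beta after compound addition. %Activity was normalised to no-cell wells (complete cell-killing) and DMSO (no toxicity), and curves were fitted and classified.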
TDP1 cell CPT: qHTS for Inhibitors of human tyrosyl-DNA phosphodiesterase 1 (TDP1): qHTS in cells in presence of CPT. Potency, µM (top dose mostly 46.2 µM), inactives show at the top dose activity change, negative = growth inhibition, hits mostly inhibitors. 12% of 420,000 active. chicken DT40 Tdp1-/-;hTDP1 cells + 20 nM CPT, ATP luminescence, 48 h. AID 686979, 2013; further: on the % scale 0 is the no-effect control and ±100 the full control effect; nearly all actives have a fitted effect of over 55% in size
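Chicken DT40 Tdp1-/- cells stably complemented with human TDP1 were seeded at 400 cells/well in medium containing 20 nM camptothecin, exposed to pin-transferred compounds, and grown at 37 °C for at least 48 hr. Viability was read as ATP luminescence.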
TGFb SMAD3 inh: qHTS for Inhibitors of TGF-b | 1.2% of 410,000 active | HepG2 CAGA-GFP TGF-b/SMAD3 reporter, GFP fluorescence, 18 h; TGF-beta stimulated, 500 pg/mL final | Potency, µM (series often up to 46.1 µM), for inactives: at the top dose activity, negative = inhibition, most hits filed as inhibitors; further: on the % scale 0 is the no-effect control and ±100 the full control effect; nearly all actives have a fitted effect of over 65% in size
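First, reporter cells (HEPG2 CAGA-GFP) rested 2 h at 37 degrees C. Next, compounds were pinned in and TGF-beta added to 500 pg/mL final. After 18 h, GFP was imaged per cell and summed per well.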
TDP1 cell noCPT: qHTS for Inhibitors of human tyrosyl-DNA phosphodiesterase 1 (TDP1): qHTS in cells in absence of CPT | DT40 Tdp1-/- hTDP1 cells, no CPT, ATP luminescence, 48 h | Potency, µM (top dose mostly 46.2 µM), for the others: at the top dose activity change, negative = growth inhibition, actives largely listed as inhibitors | 15% of 420,000 active; further: on the % scale 0 is the no-effect control and ±100 the full control effect; nearly all actives have a fitted effect of over 55% in size
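Readout: luminescence from CellTiter-Glo after 30 min in the dark at RT. Cells: DT40 Tdp1-/- with stable hTDP1, 400/well. Exposure: compounds alone, ≥48 hr, 37 °C.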
HT1080-NT tox: qHTS for induction of synthetic lethality in tumor cells producing 2HG: qHTS for the HT-1080-NT fibrosarcoma cell line | HT-1080-NT fibrosarcoma viability, CellTiter-Glo ATP luminescence, 48 h | AID 686970, 2013 | Potency, µM (titrated, usually from 46.1 µM), for the others: at the top dose activity, negative = less viability, most hits filed as cytotoxic | 1.6% of 360,000 active;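 further: NT is the 2HG producing partner of a matched IDH1 knockdown line; 0% = DMSO-treated cells and -100% = media-only wells without cells; nearly all actives have a fitted effect of over 55% in size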
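Fibrosarcoma NT cells, 750 per well in 5% FBS RPMI, were exposed to compound for 48 hours. Viability: CellTiter-Glo luminescence.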
* = called active by the depositor; ? = inconclusive; nt = no result given. The call rests on the fitted dose curve; in most records, active means well fitted curve in the direction sought with a large enough effect; inconclusive means small, poorly fitted or top-dose-only effect, or another doubt; inactive means no such curve, though single readings can be large; an effect the other way counts as inactive or inconclusive. Potency means the concentration at half of the fitted maximal effect.

SMILES | HT1080 IDH1KD tx | HepG2 viability | TDP1 cell CPT | TGFb SMAD3 inh | TDP1 cell noCPT | HT1080-NT tox
O=C(Cc1cccc(F)c1)N1CCOCC1 | 2% | 4% | ? | 0% | -1% | 13%
Nc1nc(NCc2ccco2)nc(N2CCN(Cc3ccccc3)CC2)c1[N+](=O)[O-] | -6% | 31% | ? | 19% | 18µM* | -5%
CC(C)(C)CC(=O)NC(=S)NCCc1ccccc1 | 10µM* | -19% | -5% | -20% | -27% | ?
CC(C)NC(=O)C1(C)CN(S(C)(=O)=O)CC(=O)N1Cc1ccc2c(c1)OCO2 (configuration not stated) | 2% | nt | 19% | nt | 6% | 7%
CCC(=O)N(C)C[C@H]1Oc2cc(Br)ccc2S(=O)(=O)N([C@@H](C)CO)C[C@H]1C | 1% | 6% | -19% | 12% | -3% | 1%
Cc1ccc(-n2nc(C(=O)N3CCC(C)CC3)c(=O)n(C)c2=O)cc1 | nt | 0% | -8% | -22% | -17% | nt
Cn1c(=S)[nH]c2cc(C(=O)N3CCN(Cc4cccs4)CC3)ccc2c1=O | nt | -22% | ? | -1% | ? | nt
CCC(C)NC(=O)c1sc2nc(C)c(C(=O)Nc3ccc(Cl)cc3)c(-c3ccc(Br)cc3)c2c1N (configuration not stated) | nt | 17% | ? | 20% | 21µM* | nt
Cc1ccc(S(=O)(=O)NC(C)CCc2ccccc2)cc1C(N)=O (configuration not stated) | -3% | -14% | ? | -17% | 18µM* | -1%
CN(Cc1ccccc1)c1ccc(C(CC(N)=O)NC(=O)Cc2ccc(Br)cc2)cc1[N+](=O)[O-] (configuration not stated) | -15% | -69% | ? | ? | ? | -19%
Cc1ccc(S(=O)(=O)N2CCN(c3nc(-n4cccn4)nc4ccccc34)CC2)cc1 | -21% | nt | ? | nt | ? | -27%
COc1ccc(-c2coc3c(C(=O)NCc4cccs4)cccc23)c(C)c1 | ? | -16% | 23µM* | ? | 18µM* | ?
C#CCOCCOCCOCCNc1nc(N2CCN(C(=O)[C@H](CCCN=C(N)N)n3cc(C(N)[C@@H](C)CC)nn3)CC2)nc(N2CCN(C(=O)[C@H](CC(N)=O)n3cc([C@@H](N)CC(N)=O)nn3)CC2)n1 (some centres not stated) | -4% | 2% | ? | -9% | -10% | -24%
N#CC1=C(N)NC(SCC(=O)Nc2ccc(Br)cc2)=C(C#N)C12CCCCC2 | ? | -79% | 26µM* | 18µM* | ? | ?
CCN(Cc1ccccc1)c1ccc(/C=N/NC(=S)NC(C)C)cc1 | -1% | 7% | 2.6µM* | -45% | 2.9µM* | -1%
COc1ccc(-c2ccc(C(=O)NCc3cccs3)c3occc23)c(C)c1 | ? | -11% | ? | ? | ? | ?
CS(=O)(=O)c1ccc(C(=O)OCC(=O)NC(=O)NC2CCCCC2)cc1[N+](=O)[O-] | nt | 6.3µM* | 2.8µM* | 4.5µM* | 4.5µM* | nt
CCOc1ccc(N(Cc2cc3ccc(C)cc3[nH]c2=O)S(=O)(=O)c2ccccc2)cc1 | ? | 4% | ? | ? | ? | ?
ON=C(CCc1ccccc1)c1ccccc1 | -14% | -38% | ? | -6% | ? | -7%
CCCc1nc2ccc(Br)cn2c1Cc1ccccc1 | -21% | -17% | 4.6µM* | ? | 2.9µM* | -14%
COc1ccccc1NC(=O)N1CC(=O)Nc2sc3c(c2C1c1ccccc1)CCCC3 (configuration not stated) | nt | -21% | 23µM* | 9% | 18µM* | nt
O=C(CCl)N(c1ccccc1)c1c[nH]c2ccccc12 | 6.5µM* | -100% | 2.3µM* | 8.9µM* | 2.9µM* | ?
O=C(COc1cccc(C(F)(F)F)c1)NNC(=O)c1ccc(=O)[nH]c1 | 4% | -12% | -8% | -2% | 18% | 6%
Cc1ccc(-c2nnc(N3CCCCC3)c3ccccc23)cc1 | -9% | -63% | ? | 0% | 23µM* | -1%
N#Cc1ccc(C23CC4(C2)[C@H](CN(Cc2ccc(-c5ccccc5)cc2)[C@@H]4c2ccccc2)C3c2ccc(C(F)(F)F)cc2)cc1 (some centres not stated) | 6% | -24% | 16µM* | -15% | ? | 2%
SMILES | HT1080 IDH1KD tx | HepG2 viability | TDP1 cell CPT | TGFb SMAD3 inh | TDP1 cell noCPT | HT1080-NT tox
CCCCn1nnnc1C(c1cc2ccccc2o1)N1CCN(c2c(C)cccc2C)CC1 (configuration not stated) | 16% | nt | ? | nt | 18µM* | 10%
Cc1ccc(C(O)c2ncc(-c3ccc(Cl)cc3)[nH]2)c(C)c1 (configuration not stated) | ? | -35% | ? | -21% | 16µM* | ?
COc1ccc(NC(=O)Nc2nnc(N(C)C3CCCCC3)s2)c(OC)c1 | nt | -104% | ? | 11µM* | ? | nt
COc1ccccc1NC(=O)C1=C(C)Nc2nc(-c3ccco3)nn2C1c1cccc(C)c1 (configuration not stated) | nt | 2% | 18µM* | ? | ? | nt
Cc1c(C(=O)OCC(O)=C(C#N)c2nc3ccccc3[nH]2)oc2ccc(Br)cc12 | 3% | -10% | ? | 0% | -29% | 3%
CCOc1ccccc1NC(=O)Cn1nnc(C(=O)NCc2ccc3c(c2)OCO3)c1N | 12µM* | 3% | 4.1µM* | 0% | 2.6µM* | ?
O=C(CCN1C(=O)c2ccccc2Sc2ncccc21)Nc1ccc(F)cc1 | nt | -20% | 16µM* | ? | ? | nt
Cc1ccc(OCCCSc2ncccn2)cc1C | 11% | -14% | 2% | -26% | -21% | 13%
COc1cc(-c2nnc3n(CCc4ccccc4)c(=O)c4ccccc4n23)cc(OC)c1OC | 6% | 1% | ? | -1% | 16µM* | 8%
CCCCc1ccc(NC(=O)CSc2nnc3[nH]c(=O)cc(C)n23)cc1 | nt | -16% | -2% | -6% | -8% | nt
O=C(Nc1ccc(Br)cc1F)c1cccnc1 | 5% | 1% | ? | -3% | -15% | 7%
CC(=O)c1cccc(NC(=O)CSc2nnc3ccc(-c4ccc(C)cc4)nn23)c1 | nt | -13% | -29% | ? | -10% | nt
